Results published in PubChem BioAssay AID1259354 (Paczesny and Yang Labs, IUPUI and University of Michigan, 2018).
The whole screen tested about 78,000 compounds, of which about 1,800 (2.3%) were called active. Inconclusive results (about 27%) are left out. The sample holds actives, similar compounds and a random draw of the others, so the mix is not that of the screen. Rule as the data show it: active = inhibition above about 30%; inconclusive = mostly about 10% to 28%; inactive = weaker than that.

These molecules were tested against Interleukin-1 receptor-like 1 (Homo sapiens) (UniProt Q01638) (assay: blocks human ST2 binding to IL-33, primary screen, biochemical, AlphaLISA (AID 1259354)). Conditions: AlphaLISA ST2-Fc/biotin-IL-33 interaction, 1 h; at 17 µM, stronger effect = higher value.
Chain of Interleukin-1 receptor-like 1 (Homo sapiens) (Q01638 whole entry, looked up): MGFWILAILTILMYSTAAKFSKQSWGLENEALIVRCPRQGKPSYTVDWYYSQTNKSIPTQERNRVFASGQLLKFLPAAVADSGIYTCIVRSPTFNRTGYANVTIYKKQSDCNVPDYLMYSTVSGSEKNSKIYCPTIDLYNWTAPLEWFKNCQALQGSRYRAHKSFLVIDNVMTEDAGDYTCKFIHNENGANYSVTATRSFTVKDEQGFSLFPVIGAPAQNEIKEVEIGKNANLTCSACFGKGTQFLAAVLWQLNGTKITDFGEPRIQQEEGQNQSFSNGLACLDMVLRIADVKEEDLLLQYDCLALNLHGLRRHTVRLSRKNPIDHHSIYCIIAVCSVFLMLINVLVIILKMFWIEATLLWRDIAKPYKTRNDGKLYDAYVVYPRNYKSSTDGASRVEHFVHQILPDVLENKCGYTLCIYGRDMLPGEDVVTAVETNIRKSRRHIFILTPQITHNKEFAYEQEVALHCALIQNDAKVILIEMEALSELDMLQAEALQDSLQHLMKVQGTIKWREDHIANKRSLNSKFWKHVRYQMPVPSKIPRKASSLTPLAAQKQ

SMILES	inhibition
CCOC(=O)C1C2NC(=O)N(c3cccc(C)c3)C1(C)Oc1c(OC)cccc12 (stereo not given)	inactive
CCN(CC)c1ccc([N+](=O)[O-])c2cccnc12	56% (active)
CCN(CC)CCNc1ccc([N+](=O)[O-])c2cccnc12	inactive
COc1cc(CN2CCN(Cc3ccccc3)CC2)cc(I)c1O	inactive
C/C=C(\C)CN1CCC2(CCNCC2)C1	inactive
